Values joined by “and” are separate entries in the source; they are usually repeats but may differ in a detail not shown here. Identical values can stand only once. Active and inactive are the calls of the source.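 How the source made its calls, unless noted: active means compounds whose cell count with miR-34 switched on is under 0.7 times the count with it off; inactive means the rest.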

The first assay is described as follows: modulation of C. elegans fzo-1 (AID 1259413; call rule not given here;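 further: fzo-1 mutant C. elegans worms in liquid wells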). The following applies: C. elegans fzo-1 modulator screen, mean read-out; active compounds read high.
As for `CC(=O)OCC(=O)[C@@]1(O)CC[C@H]2[C@@H]3CCC4=CC(=O)C=CC4(C)[C@H]3[C@@H](O)CC21C` (some centres not stated), the mean signal was 224 (inactive).

For the compound `C#C[C@]1(OC(C)=O)CC[C@H]2[C@@H]3CCC4=CC(=O)CC[C@@H]4[C@H]3CCC21C` (some centres not stated), the mean signal is 228 (inactive).

As for `CC12C=CC(=O)C=C1CC[C@@H]1[C@@H]2[C@@H](O)CC2(C)[C@H]1CC[C@]2(O)C(=O)CO` (some centres not stated), the mean signal was 258 (inactive).

On to `C#C[C@]1(O)CC[C@H]2[C@@H]3CCC4=CC(=O)CC[C@@H]4[C@H]3CCC21C` (some centres not stated), for which the mean signal is 236 (inactive).

Consider `COc1cc(N)c(Cl)cc1C(=O)N[C@@H]1CCN(CCCOc2ccc(F)cc2)C[C@@H]1OC`, for which the mean signal was 277 (inactive).

As to `CCCC1O[C@@H]2C[C@H]3[C@@H]4CCC5=CC(=O)C=CC5(C)[C@H]4[C@@H](O)CC3(C)C2(C(=O)CO)O1` (some centres not stated), the mean signal was 259 (inactive).

Turning to `CC1(C)O[C@@H]2C[C@H]3[C@@H]4C[C@H](F)C5=CC(=O)C=CC5(C)[C@@]4(F)[C@@H](O)CC3(C)C2(C(=O)CO)O1` (some centres not stated), the mean signal is 256 (inactive).

The next assay can be described thus: viability loss with induced miR-34 in A549 – imaging, A549 dox-inducible miR-34, nuclei and caspase counts, primary screen (AID 1347080). Further: test concentration not given here. As to conditions: A549 miR-34 inducible, Hoechst nuclei count, 48 h; active compounds read low; cell number ratio, induced over uninduced.
For `O=C1N=C(O)CN1N=Cc1ccc(-c2ccc([N+](=O)[O-])cc2)o1`, the fold change was 0.951 (inactive).

For the compound `CC1c2cccc(O)c2C(O)=C2C(=O)[C@]3(O)C(O)=C(C(N)=O)C(=O)[C@@H](N(C)C)[C@@H]3C[C@@H]21` (some centres not stated), the fold change was 1 (inactive).

For the compound `C[C@H]1O[C@@H](O[C@H]2[C@@H](O)C[C@H](O[C@H]3[C@@H](O)C[C@H](O[C@H]4CC[C@@]5(C)[C@H](CC[C@@H]6[C@@H]5C[C@@H](O)[C@]5(C)C(C7=CC(=O)OC7)CC[C@]65O)C4)O[C@@H]3C)O[C@@H]2C)C[C@H](O)[C@@H]1O` (some centres not stated), the fold change is 0.475 (active).

Regarding `CON=C(C(=O)N[C@@H]1C(=O)N2C(C(=O)O)=C(COC(N)=O)CS[C@H]12)c1ccco1`, the fold change was 0.935 (inactive).

Turning to `Cc1cc(=O)oc2cc(NC(=O)C3CCC(=O)N3)ccc12` (configuration not stated), the fold change is 0.953 (inactive).

In the case of `CN1CCN2c3ncccc3Cc3ccccc3[C@@H]2C1`, the fold change is 1.01 (inactive).

As for `CN(C)S(=O)(=O)c1ccc2c(c1)/C(=C\CCN1CCNCC1)c1ccccc1S2`, the fold change is 0.93 (inactive).

As for `CCC(=O)NS(=O)(=O)c1ccc(-c2c(-c3ccccc3)noc2C)cc1`, the fold change is 0.873 (inactive).

Consider `CN(C)CC/C=C1/c2ccccc2COc2ccccc21`, for which the fold change was 0.906 (inactive) and 0.927 (inactive).

Take `CC(=O)NCCCCCCNC(C)=O`: the fold change is 0.955 (inactive).

`COCCCCC(=NOCCN)c1ccc(C(F)(F)F)cc1`: the fold change is 0.929 (inactive) and 0.879 (inactive) and 0.949 (inactive).

For the compound `CCN(CC)CCOc1ccc(C(=C(Cl)c2ccccc2)c2ccccc2)cc1`, the fold change was 1.09 (inactive) and 0.932 (inactive).

Consider `CO[C@H]1/C=C/O[C@@]2(C)Oc3c(C)c(O)c4c(O)c(c(C=NN5CCN(C6CCCC6)CC5)c(O)c4c3C2=O)NC(=O)/C(C)=C\C=C\[C@H](C)[C@H](O)[C@@H](C)[C@@H](O)[C@@H](C)[C@H](OC(C)=O)[C@@H]1C`, for which the fold change is 0.995 (inactive).

For the compound `O=C1CN(N=Cc2ccc([N+](=O)[O-])o2)C(=O)N1`, the fold change was 0.912 (inactive).

In the case of `COc1cc(N)c(Cl)cc1C(=O)N[C@@H]1CCN(CCCOc2ccc(F)cc2)C[C@@H]1OC`, the fold change was 0.991 (inactive).
